Assay outcomes as filed in PubChem BioAssay.
HT1080 IDH1KD tx – qHTS for induction of synthetic lethality in tumor cells producing 2HG: qHTS for the HT-1080-IDH1KD cell line | AID 686971, 2013 | 360,000 tested, 2% active | HT-1080 IDH1 knockdown viability, ATP luminescence, 48 h | Potency, µM (top dose mostly 46.1 µM), without a hit: top-dose activity, negative = toxicity, usual class: cytotoxic;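 further: potency means the concentration at half of the fitted maximal effect; 0% = DMSO wells and -100% = cell-free medium wells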
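CellTiter-Glo luminescence after 48 h compound exposure at 37 degrees C of IDH1-knockdown HT-1080 cells in 5% FBS RPMI. %Activity scaled between DMSO wells and cell-free media wells, with curves fitted and assigned curve classes.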
IL-1B inflam inh – qHTS for Inhibitors of Inflammasome Signaling: IL-1-beta AlphaLISA Primary Screen; THP-1 LPS/ATP IL-1B secretion, AlphaLISA, 16 h; active compounds read low; activity change, % at 57.5 µM; 360,000 tested, 4.7% active; in the data active means activity change below about -50%; inconclusive means mostly about -30% to -49%
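THP-1 cells pretreated 1 hr with compounds (up to 57.5 uM final), then stimulated with LPS (250 ng/mL final) plus ATP (1.25 mM final); secreted IL-1B measured by AlphaLISA after 16 hr, decreased signal indicating inhibition.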
KB-3-1 tox – qHTS assay for MDR1-selective chemotherapeutics: Primary screen using the parental adenocarcinoma cell KB-3-1. KB-3-1 viability, CellTiter-Glo ATP luminescence, 72 h. Potency, µM (doses to about 46.1 µM), actives largely listed as cytotoxic. 400,000 tested, 1.4% active; further: potency means the concentration at half of the fitted maximal effect; nearly all actives have a fitted effect of over 60% in size
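Screening of KB-3-1 cells (DMEM, 10% FBS, phenol-red free) ran from lowest to highest compound concentration; after 72 h at 37 °C viability was read luminescently and curves fitted.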
HT1080NT lethal – qHTS for induction of synthetic lethality in tumor cells producing 2HG: qHTS for the HT-1080-NT fibrosarcoma cell line; Potency, µM (titrated, usually from 46.1 µM), without a hit: top-dose activity, negative = less viability, actives largely listed as cytotoxic; 360,000 tested, 1.6% active; HT-1080-NT fibrosarcoma viability, CellTiter-Glo ATP luminescence, 48 h; AID 686970, 2013;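 further: NT is the 2HG producing partner of a matched IDH1 knockdown line; potency means the concentration at half of the fitted maximal effect; 0% = DMSO-treated cells and -100% = media-only wells without cells; nearly all actives have a fitted effect of over 55% in size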
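Viability by CellTiter-Glo luminescence after 48 h compound exposure at 37C of HT-1080-NT cells (750/well, RPMI, 5% FBS). % activity scaled between DMSO wells and medium-only wells, then curve-fitted and categorized by curve class.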
KB-V1 cytotox – qHTS assay for MDR1-selective chemotherapeutics: Primary screen using the drug-selected MDR subline cells KB-V1; KB-V1 MDR cells viability, CellTiter-Glo, 72 h; Potency, µM (series often up to 46.1 µM), actives largely listed as cytotoxic; 400,000 tested, 3.4% active; further: potency means the concentration at half of the fitted maximal effect; nearly all actives have a fitted effect of over 60% in size
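KB-V1 cells (P-gp-expressing MDR subline of KB-3-1) in phenol-red-free DMEM with 10% FBS were exposed to library compounds over a concentration series for 72 h at 37 degrees C. Viability read by CellTiter-Glo luminescence; concentration-effect curves fitted after normalization.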
* hit, by the source's call; i = inactive; ? = inconclusive; . = no result given. Only some compounds are listed: those with a hit (about 8.8% of all), similar ones and a draw of the others. Unless noted, the call rests on the fitted dose curve; in most records, active means well fitted curve in the direction sought with a large enough effect; inconclusive means small, poorly fitted or top-dose-only effect, or another doubt; inactive means no such curve, though single readings can be large; an effect the other way counts as inactive or inconclusive. Unless noted, on the % scale 0 is the no-effect control and ±100 the full control effect.

SMILES	HT1080 IDH1KD tx	IL-1B inflam inh	KB-3-1 tox	HT1080NT lethal	KB-V1 cytotox
Cn1cc(S(=O)(=O)N2CCCCCC2)cc1C(=O)N1CCN(c2cccc(C(F)(F)F)c2)CC1	.	.	?	.	20.6µM*
O=C(Nc1cccnc1)c1ccc(COc2ccccc2Cl)o1	20.6µM*	-7.9	?	?	?
COc1ccc2nc(N3CCCC(C(=O)NCCc4ccc(OC)c(OC)c4)C3)sc2c1 (stereo not drawn)	11.4%	-0.8	i	-23.0%	i
COc1cccc(CNC(=O)c2sc3ncccc3c2-n2c(C)ccc2C)c1OC	.	.	i	.	i
Oc1ccc(Nc2nc(-c3ccccc3O)nc3ccccc23)cc1	-27.6%	-64.7*	i	?	i
CC1CCC(C(C)C)C(OC(=O)CSc2nc(N)cc(=O)[nH]2)C1 (stereo not drawn)	-2.9%	25.0	i	-1.8%	i
CC(C)Cn1cnc2c(SCc3ccccn3)nc(N)nc21	-14.3%	-14.1	i	-0.3%	i
COc1ccc(CNC(=O)Cn2ccc3cc(S(=O)(=O)N4CCCCCC4)ccc32)cc1OC	.	.	i	.	i
O=C(CCS(=O)(=O)c1ccc(F)cc1)Nc1ccc(N2CCN(Cc3ccccc3)CC2)cc1	5.9%	14.9	i	-1.5%	18.4µM*
CC(C)(C)[C@@H]1C=C(C(N)=O)O[C@H](OCCCCO)C1	3.5%	9.7	i	6.2%	i
Cn1c(CCNC(=O)c2ccccc2)nc2cc(NC(=O)c3ccco3)ccc21	8.3%	21.6	?	-4.3%	16.4µM*
CCc1ccc2oc(C(=O)NCc3ccncc3)c(C)c2c1	-6.7%	-66.4*	?	0.9%	11.6µM*
CCOc1cc(/C=C2\COc3ccccc3C2=O)ccc1OCC(=O)N(C)C	23.1µM*	-97.8*	i	25.9µM*	?
O=C(NC1CC1)c1cccc(Nc2ccc(-c3ccc4c(c3)OCCO4)nn2)c1	?	3.1	?	?	16.4µM*
O=C(CCC1CCCC1)Nc1cc(Cl)ccc1N1CCOCC1	-8.2%	-56.5*	i	-1.5%	i
CC(C)Oc1cccc(C(=O)C2CCCN(C(=O)c3cc(C(F)(F)F)[nH]n3)C2)c1 (stereo not drawn)	-15.2%	-54.4*	?	-0.1%	20.6µM*
Cc1[nH][nH]c(=O)c1C=NCc1ccc(Cl)cc1	0.8%	4.5	i	-1.2%	i
CCCC(=O)NC1CCc2cc(OC)c(OC)c(OC)c2-c2ccc(OC)c(=O)cc21 (stereo not drawn)	?	61.6	0.13µM*	?	2.91µM*
O=C(CSc1nc2ccccc2[nH]1)c1ccc2c(c1)OCO2	0.7%	1.9	i	?	18.4µM*
CCCn1c(C)cc(C(=O)CSc2nc3nc(C)cc(C)n3n2)c1C	1.9%	-9.2	i	4.1%	6.51µM*
O=C(CC1NCCc2ccccc21)Nc1ccc(Oc2ccccc2)cc1 (stereo not drawn)	?	-153.0*	i	?	?
COc1ccc(C=C2C=C(C(C)(C)C)C(=O)C(C(C)(C)C)=C2)cc1OC	18.4µM*	-95.6*	?	11.6µM*	?
CN(C)CCn1c2c(c(SCC(=O)Nc3cccc4ccccc34)nc1=O)CCC2	-4.0%	?	i	-16.7%	i
C=CCn1c(SCc2ccc(Br)cc2F)nc2cc(C(=O)O)ccc2c1=O	-18.6%	9.5	i	-1.9%	i
COc1ccc(CCN2C(=S)N(C)C(=O)C2CC(=O)Nc2ccc(OC)cc2)cc1 (stereo not drawn)	?	-4.3	i	-17.1%	i
CN(C(=O)CSC1=Nc2ccccc2C2=NC(c3ccccc3)C(=O)N12)C1CCCCC1 (stereo not drawn)	-12.6%	7.2	i	-7.9%	5.17µM*
O=C(Cn1c(=O)n(-c2ccccc2)c(=O)c2oc3ccccc3c21)Nc1ccccc1	4.3%	-10.0	i	-1.1%	14.6µM*
O=C(CN1CCN(Cc2ccccc2)CC1)N/N=C/c1ccc(Br)s1	?	-18.5	i	?	i
